# Compound activity as filed in PubChem BioAssay.
# The list is not random: actives were taken first. Their share in the collection is about 12%.
# Pf growth 96h: Primary qHTS for delayed death inhibitors of the malarial parasite plastid, 96 hour incubation; actives 6.9% (n = 320,000); P. falciparum luciferase reporter growth, 96 h; Potency, µM (highest dose often 28.7 µM), inactives show at the highest dose activity change, negative = inhibition, usual class: inhibitors; also: % is scaled to controls: 0 for no effect and ±100 for the full control effect
#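 Cell-based qHTS: luciferase-tagged P. falciparum in erythrocytes (2% hematocrit, 0.05% parasitemia final) incubated with compounds for 96 hours, 37 C, 5% CO2; luciferase detection reagent then added and luminescence measured.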
# SARS PLP yeast: qHTS of Yeast-based Assay for SARS-CoV PLP; S. cerevisiae expressing SARS-CoV PLpro, growth rescue; Potency, µM (doses to about 32.9 µM), for the others: at the top dose activity, positive = growth rescue, most hits filed as activators; actives 0.19% (n = 330,000); calls by dose curve; also: 0% is about no effect; nearly all actives have a fitted effect of over 55% in size
# Pf growth 48h: Primary qHTS for delayed death inhibitors of the malarial parasite plastid, 48 hour incubation; AID 504832, 2011; P. falciparum luciferase growth in erythrocytes, 48 h; Potency, µM (doses to about 28.7 µM), for inactives: at the top dose activity change, negative = inhibition, hits mostly inhibitors; actives 5.9% (n = 310,000); also: % is scaled to controls: 0 for no effect and ±100 for the full control effect
#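 Luciferase-expressing P. falciparum in infected erythrocytes (2% hematocrit, 0.1% parasitemia final) in RPMI 1640/0.5% Albumax were exposed to compound for 48 hours at 37 C, 5% CO2; growth read as luminescence.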
# NS1 inh: qHTS Assay for Inhibitors of Influenza NS1 Protein Function; Potency, µM (doses to about 46.1 µM), for inactives: at the highest dose activity, positive = more growth; actives 0.4% (n = 270,000); calls by dose curve; also: actives are rising curves; nearly all actives have a fitted effect of over 50% in size
#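 OD600 was taken as the measure of yeast growth restored by compound in an NS1-expressing S. cerevisiae strain. Cells had been washed out of glucose medium and diluted 1:100 into galactose -URA medium, pH 6.0.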
# AMA1 RON2 block: qHTS for Inhibitors of AMA1-RON; Towards Development of Antimalarial Drug Lead: Primary Screen | actives 0.2% (n = 360,000) | AlphaScreen AMA1-biotinylated RON2 peptide binding | Potency, µM (series often up to 58.2 µM), for inactives: at the highest dose activity change, negative = inhibition, usual class: inhibitors;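 also: 0% = vehicle wells and -100% = peptide control; nearly all actives have a fitted effect of over 45% in size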
#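 AMA1 (3D7) with his tag at 25 nM final met compounds first, then biotinylated RON2 peptide at 25 nM; detection used donor plus acceptor beads, 10 µg/mL apiece, read by AlphaScreen after 30 min at room temperature.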
# HCV inhibitor: qHTS Assay for Inhibitors of Hepatitis C Virus (HCV). Huh7.5.1 HCVcc-Cre infection, luciferase reporter, 44 h. Potency, µM (series often up to 41.8 µM), for inactives: at the top dose activity change, negative = inhibition, usual class: inhibitors. actives 3.4% (n = 340,000); also: % is scaled to controls: 0 for no effect and ±100 for the full control effect
#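 1,000 cells/well; 4 h culture; + compound; + HCVcc-Cre (~0.5 moi); 44 h; luciferase substrate, RT 15 min; read 15 sec.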
# An asterisk follows results filed as active; ? = inconclusive; / = no result given; [ ] = dose if it differs, or a comment. Unless noted, calls follow the shape of the dose curve; as a rule, active = well fitted curve in the direction sought with a large enough effect; inconclusive = small, poorly fitted or top-dose-only effect, or another doubt; inactive = no such curve, though single readings can be large; an effect the other way counts as inactive or inconclusive. Potency is read from the fitted curve at half-maximal effect.
SMILES,Pf growth 96h,SARS PLP yeast,Pf growth 48h,NS1 inh,AMA1 RON2 block,HCV inhibitor
C=CCc1cc(/C=N\NC(=O)CSc2nnc(CCCc3ccc(OC)c(C)c3)o2)cc(OC)c1O,2.9µM*,2%,3.7µM*,2%,1%,-21%
N/C(=N\OC(=O)C(c1ccccc1)c1ccccc1)c1cccnc1,10µM*,-27%,?,-105%,11%,13%
COc1ccc(CNc2nc3nc(C)cc(C)n3n2)cc1,40%,3%,44%,-6%,-3%,0%
COc1ccc(C2NCCc3c2[nH]c2ccccc32)cc1CN1CCc2cc(OC)c(OC)cc2C1C (configuration not stated),?,-1%,1.7µM*,-1%,-7%,11µM*
CC(=O)N1c2ccccc2N=C(c2ccc3c(c2)OCO3)C1C(=O)NCc1ccccc1 (configuration not stated),/,/,/,/,-7%,/
COc1ccc(C2CC(=O)Oc3c(C(CCN4CCOCC4)c4cc(OC)c(OC)c(OC)c4)c(OC)cc(OC)c32)cc1 (configuration not stated),?,0%,9.3µM*,-9%,-20%,-9%
Cc1ccc(NS(=O)(=O)c2ccc(C(=O)N3CCN(c4ccccn4)CC3)cc2)cc1,/,0%,?,-10%,-6%,?
OCCNc1ncnc2c1ncn2[C@@H]1O[C@@H](CO)[C@H](O)[C@@H]1O,/,/,/,-4%,/,/
COc1c(C(O)CC(C)C)ccc2c1C(=O)OCc1cc(C)cc(O)c1O2 (configuration not stated),0%,0%,38%,-3%,-18%,2.2µM*
Cc1ccc(C(=O)N/C(=C\c2cccs2)C(=O)N2CCOCC2)cc1C,15%,15%,10%,7%,-6%,11%
COc1cc(C(CCN2CCN(c3ccccc3)CC2)c2c(OC)cc(OC)c3c(C)cc(=O)oc23)cc(OC)c1OC (configuration not stated),3.7µM*,2%,2.6µM*,-7%,?,4µM*
O=c1[nH]c(C2CCN(S(=O)(=O)c3ccc(S(=O)(=O)NC4CC4)cc3)CC2)nc2c1nnn2Cc1ccccc1,8%,2%,3.7µM*,12%,1%,2%
COc1ccc2[nH]cc(CCNC(=O)CCC3CCCCC3)c2c1,?,-7%,-7%,16%,-12%,-30%
Cn1c(=O)c([N+](=O)[O-])c(Cl)c2ccccc21,-3%,-7%,-7%,-62%,5%,7.9µM*
COc1ccccc1NC(=O)c1ccc(S(=O)(=O)N2CCCC2)cc1,-26%,-2%,/,-14%,-7%,-12%
CCCNC1=C(C)C(=O)C2=C(C1=O)C(COC(N)=O)[C@]1(OC)C3NC3CN21 (some centres not stated),0.19µM*,1%,1.3µM*,0%,-20%,?
CCOC(=O)CSc1nc2c(sc3ccc([N+](=O)[O-])cc32)c(=O)n1Cc1ccco1,33%,14%,6.6µM*,11%,9%,6.3µM*
Cc1nnc(NC(=O)NC(C)N2C(=O)C3C4C=CC(C4)C3C2=O)s1 (configuration not stated),-26%,3%,2.6µM*,-17%,-5%,12%
C=CCNc1nnc(Cc2ccc(C(C)C)cc2)c(=O)[nH]1,?,-1%,?,5%,-5%,6%
Cc1cccc(Cn2c(=O)c3c(nc4n3CCN4Cc3ccco3)n(C)c2=O)c1,5.9µM*,-1%,9.3µM*,-4%,0%,?
O=c1cc(CO)occ1O,-4%,/,-2%,/,/,/
COc1cc(/C=C2/C(=N)N3N=C(CC(=O)N4CCOCC4)SC3=NC2=O)ccc1OCc1ccc(F)cc1,?,1%,3%,11%,90%,?
CCCn1nc(NC(=O)c2ccco2)c2cc3cc(C)ccc3nc21,-29%,-3%,?,-3%,26%,13µM*
Cc1ccc(NC(=S)NNc2ncc(C(F)(F)F)cc2Cl)cc1,10µM*,-28%,?,-4%,38%,?
O=C(O)CC(SCC(=O)Nc1ccc(Cl)c(S(=O)(=O)N2CCOCC2)c1)C(=O)O (configuration not stated),71%,1%,41%,4%,0%,7%
SMILES,Pf growth 96h,SARS PLP yeast,Pf growth 48h,NS1 inh,AMA1 RON2 block,HCV inhibitor
Cc1nn(-c2ccccc2)nc1CNC(=O)C1CCC1,60%,-1%,30%,-2%,12%,-3%
COCCN=C1Sc2nc3c(C)cccc3cc2CN1Cc1ccco1,-5%,-3%,8.3µM*,3%,11%,-15%
COc1cccc(CN2CCNC(=O)C2CC(=O)NCCN2CCOCC2)c1OC (configuration not stated),49%,1%,6%,-4%,79%,5%
O=C(NCC1CCCO1)c1ccc(NC(=O)c2cccc([N+](=O)[O-])c2)cc1 (configuration not stated),?,-6%,5%,5%,2%,?
CN1C(CCl)Nc2cc(Cl)c(S(N)(=O)=O)cc2S1(=O)=O (configuration not stated),12µM*,/,-20%,/,1%,25%
O=c1c(C(c2ccc(O)cc2)c2c(O)nc3n(c2=O)CCS3)c(O)nc2n1CCS2,-1%,1%,-6%,0%,-8%,15%
O=C(CNC(=O)c1ccc(F)cc1)c1ccc(Cl)cc1,-7%,4%,?,-13%,17%,?
Cn1c(=Nc2ccccc2)sc2ccccc21,/,-4%,0%,-13%,11%,0%
O=C(Cn1c(C(=O)N2CCc3ccccc3C2)cc2sccc21)c1ccccc1,-5%,-1%,15µM*,?,-21%,1%
CC(=O)C1C(c2ccc(Cl)cc2)c2c(noc2C)CC1(C)O (configuration not stated),6%,0%,8%,-4%,1%,-7%
Cc1noc(C)c1COc1cccc(C(=O)OCCOc2ccc(F)cc2)c1,13µM*,-8%,?,-5%,79%,-7%
COc1ccc(N=C2NC(=O)/C(=C/C=C/c3ccccc3)S2)cc1,6.6µM*,-4%,7.4µM*,5%,28%,?
COc1ccc(-c2nc(=S)c3ccc4ccccc4c3[nH]2)cc1,25%,0%,?,9%,58%,-4%
COc1cc(/C=C/c2ccc3cccc(OC)c3n2)c(OC(C)=O)c([N+](=O)[O-])c1,?,-19%,/,-2%,-13%,8.9µM*
Cc1ccc(Nc2nc3ccccc3nc2Nc2c(C)n(C)n(-c3ccccc3)c2=O)cc1,47%,6%,-18%,11%,0%,1%
